Experimental data: the supplement of paper PMC12350171
Where a name gives a salt, the structure may show the parent alone.

What follows are compounds tested on Haemophilus parainfluenzae (assay: growth AUC normalised to DMSO control (fraction of control); higher = less growth inhibition, active = hit call of the paper). Settings: 20 µM;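 active = AUC significantly below DMSO controls by Student t-fit with adjusted P under 0.01; inactive = not significantly reduced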.
Method in brief: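 Hemin and NAD were added to the medium for Haemophilus parainfluenzae. All pathogens, after two anaerobic passages, were inoculated at a starting OD578 of 0.01 into pre-reduced mGAM plates with 20 μM compound and 1% DMSO under breathable seals, and OD578 was read hourly for 24 h in three biological replicates. AUC of each growth curve was obtained with the trapezoidal rule up to the exponential-to-stationary transition and normalised to DMSO controls from the same plate.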

SMILES	growth AUC normalised to DMSO control
Nc1ccccc1S(N)(=O)=O [o-Sulfanilamide]	0.898 (inactive)
O=C(O)Cc1ccccc1Nc1c(Cl)cccc1Cl [Diclofenac sodium]	0.936 (inactive)
CC(C)CC(=O)N[C@H](C(=O)N[C@H](C(=O)N[C@@H](CC(C)C)[C@@H](O)CC(=O)N[C@@H](C)C(=O)N[C@@H](CC(C)C)[C@@H](O)CC(=O)O)C(C)C)C(C)C [Pepstatin A]	1.07 (inactive)
O=C1Nc2ccc(Cl)cc2[C@@](C#CC2CC2)(C(F)(F)F)O1 [Efavirenz]	0.991 (inactive)
O=C1NCCN1CCN1CCC(c2cn(-c3ccc(F)cc3)c3ccc(Cl)cc23)CC1 [Sertindole]	1 (inactive)
CC(=O)N(CC(O)CO)c1c(I)c(C(=O)NCC(O)CO)c(I)c(C(=O)NCC(O)CO)c1I (centres undefined) [Iohexol]	0.981 (inactive)
CN[C@@H]1[C@@H](O)[C@@H](O[C@@H]2[C@@H](O)[C@H](O[C@H]3OC(CN)=CC[C@H]3N)[C@@H](N)C[C@H]2N)OC[C@]1(C)O [Sisomicin sulfate]	0.864 (inactive)
CCN(CC)C(=O)N1CCN(C)CC1 [Diethylcarbamazine citrate]	0.978 (inactive)
CCN(CCO)CCCC(C)Nc1ccnc2cc(Cl)ccc12 (centres undefined) [Hydroxychloroquine sulfate]	1 (inactive)
CC(=O)OCC(=O)[C@@]12N=C(C)O[C@@H]1C[C@H]1[C@@H]3CCC4=CC(=O)C=C[C@]4(C)[C@H]3[C@@H](O)C[C@@]12C [Deflazacort]	1.02 (inactive)
COC(=O)Nc1nc2cc(C(=O)c3cccs3)ccc2[nH]1 [Nocodazole]	1.03 (inactive)
CC[C@]12CCCN3CCc4c(n(c5ccccc45)[C@@](O)(C(=O)OC)C1)[C@@H]32 [Vincamine]	0.98 (inactive)
CCn1nc(C(=O)O)c(=O)c2cc3c(cc21)OCO3 [Cinoxacin]	0.294 (active)
NC(=O)c1cnccn1 [Pyrazinamide]	0.979 (inactive)
CNC[C@H](O)[C@@H](O)[C@H](O)[C@H](O)CO [Meglumine]	1.05 (inactive)
O=C1c2ccccc2C(=O)C1c1ccccc1 [Phenindione]	0.973 (inactive)
COc1c(N2C[C@@H]3CCCN[C@@H]3C2)c(F)cc2c(=O)c(C(=O)O)cn(C3CC3)c12 [Moxifloxacin]	0.0254 (active)
Cc1ccc(Cl)c(Nc2ccccc2C(=O)O)c1Cl [Meclofenamic acid sodium salt monohydrate]	0.94 (inactive)
COc1ccc2cc([C@@H](C)C(=O)O)ccc2c1 [(R) Naproxen sodium salt]	1.1 (inactive)
C[C@@](Cc1ccc(O)c(O)c1)(NN)C(=O)O [Carbidopa]	0.996 (inactive)

SMILES	growth AUC normalised to DMSO control
CN(C)CC/C=C1\c2ccccc2CSc2ccccc21 [Dosulepin hydrochloride]	0.865 (inactive)
CC(N/C(=N\C#N)Nc1ccncc1)C(C)(C)C (centres undefined) [Pinacidil monohydrate]	1 (inactive)
Nc1ccn([C@@H]2CS[C@H](CO)O2)c(=O)n1 [Lamivudine]	0.999 (inactive)
C[C@H](O)C(=O)Nc1c(I)c(C(=O)NC(CO)CO)c(I)c(C(=O)NC(CO)CO)c1I [Iopamidol]	1.07 (inactive)
CC1(C)S[C@@H]2[C@H](NC(=O)Cc3ccccc3)C(=O)N2[C@H]1C(=O)O [Benzylpenicillin sodium]	0.0512 (active)
Cc1onc(-c2ccccc2Cl)c1C(=O)N[C@@H]1C(=O)N2[C@@H]1SC(C)(C)[C@@H]2C(=O)O [Cloxacillin sodium salt]	0.914 (inactive)
CN(C)C(=O)C(CCN1CCC(O)(c2ccc(Cl)cc2)CC1)(c1ccccc1)c1ccccc1 [Loperamide hydrochloride]	1 (inactive)
O=C1OCCN1/N=C/c1ccc([N+](=O)[O-])o1 [Furazolidone]	0.361 (active)
CC[C@H](C)[C@H](N)C1=N[C@H](C(=O)N[C@@H](CC(C)C)C(=O)N[C@H](CCC(=O)O)C(=O)N[C@H](C(=O)N[C@H]2CCCCNC(=O)[C@H](CC(N)=O)NC(=O)[C@@H](CC(=O)O)NC(=O)[C@H](Cc3cnc[nH]3)NC(=O)[C@@H](Cc3ccccc3)NC(=O)[C@H]([C@@H](C)CC)NC(=O)[C@@H](CCCN)NC2=O)[C@@H](C)CC)CS1 [Bacitracin]	0.999 (inactive)
N=c1nc(N2CCCCC2)cc(N)n1O [Minoxidil]	1.03 (inactive)
C[C@H](N)[C@H](O)c1cccc(O)c1 [Metaraminol bitartrate]	0.968 (inactive)
Cc1cc(C(C)(C)C)c(O)c(C)c1CC1=NCCN1 [Oxymetazoline hydrochloride]	0.991 (inactive)
C#C[C@]1(O)CC[C@H]2[C@@H]3CCc4cc(O)ccc4[C@H]3CC[C@@]21C [Ethinylestradiol]	1.04 (inactive)
C[C@H](CS)C(=O)N1CCC[C@H]1C(=O)O [Captopril]	1.05 (inactive)
Nc1nc(=S)c2ncn([C@@H]3O[C@H](CO)[C@@H](O)[C@H]3O)c2[nH]1 [Thioguanosine]	0.973 (inactive)
O=C(O)c1cccnc1Nc1cccc(C(F)(F)F)c1 [Niflumic acid]	1.02 (inactive)
CC(=O)[C@H]1CC[C@H]2[C@@H]3CCC4=CC(=O)CC[C@]4(C)[C@H]3CC[C@]12C [Progesterone]	1.03 (inactive)
CC(=O)Oc1ccc(C(c2ccc(OC(C)=O)cc2)c2ccccn2)cc1 [Bisacodyl]	1.03 (inactive)
CCN1CCCC(OC(=O)C(c2ccccc2)c2ccccc2)C1 (centres undefined) [Piperidolate hydrochloride]	1.05 (inactive)
